Source: PubChem (National Center for Advancing Translational Sciences (NCATS))
KB-3-1 tox: kills parental KB-3-1 adenocarcinoma cells; KB-3-1 viability, CellTiter-Glo ATP luminescence, 72 h; Potency, µM (top dose mostly 46.1 µM), hits mostly cytotoxic; 400,000 compounds, 1.4% hits; AID 1347075; further: nearly all actives have a fitted effect of over 60% in size
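Luminescent ATP read-out (CellTiter-Glo) measures survival of drug-naive KB-3-1 cells after 72 h compound exposure at 37 °C. Titration series was screened from lowest to highest concentration, with DMSO vehicle plates as background controls.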
HT1080NT lethal: kills 2HG-producing HT-1080-NT fibrosarcoma cells. HT-1080-NT fibrosarcoma viability, CellTiter-Glo ATP luminescence, 48 h. Potency, µM (series often up to 46.1 µM), actives largely listed as cytotoxic. 360,000 compounds, 1.6% hits. AID 686970;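 further: NT is the 2HG producing partner of a matched IDH1 knockdown line; nearly all actives have a fitted effect of over 55% in size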
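Toxicity toward the 2HG-producing NT line was scored as %Activity, normalised to DMSO and no-cell wells, from CellTiter-Glo luminescence after 48 hours' treatment.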
KB-V1 cytotox: kills drug-selected multidrug resistant KB-V1 cells; KB-V1 MDR cells viability, CellTiter-Glo, 72 h; Potency, µM (doses to about 46.1 µM), most hits filed as cytotoxic; 400,000 compounds, 3.4% hits; AID 1347076; further: nearly all actives have a fitted effect of over 60% in size
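KB-V1 cells (P-gp-expressing MDR subline of KB-3-1) in phenol-red-free DMEM with 10% FBS were exposed to library compounds over a concentration series for 72 h at 37 degrees C. Viability read by CellTiter-Glo luminescence; concentration-effect curves fitted after normalization.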
DT40 TDP1 CPT: DT40-hTDP1 cell growth loss with CPT | chicken DT40 Tdp1-/-;hTDP1 cells + 20 nM CPT, ATP luminescence, 48 h | Potency, µM (doses to about 46.2 µM), actives largely listed as inhibitors | 420,000 compounds, 12% hits; further: nearly all actives have a fitted effect of over 55% in size
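Chicken DT40 Tdp1-/- cells stably complemented with human TDP1 were seeded at 400 cells/well in medium containing 20 nM camptothecin, exposed to pin-transferred compounds, and grown at 37 °C for at least 48 hr. Viability was read as ATP luminescence.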
HT1080 IDH1KD tx: toxicity to HT-1080 IDH1 knockdown cells (counter line); HT-1080 IDH1 knockdown viability, ATP luminescence, 48 h; Potency, µM (top dose mostly 46.1 µM), hits mostly cytotoxic; 360,000 compounds, 2% hits
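HT-1080-IDH1KD cells (IDH1 knocked down), 750/well in RPMI with 5% FBS, treated with compound 48 h at 37 degrees C. Viability by CellTiter-Glo luminescence, normalised to DMSO and no-cell wells; concentration-response curves classed.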
TDP1 cell noCPT: qHTS for Inhibitors of human tyrosyl-DNA phosphodiesterase 1 (TDP1): qHTS in cells in absence of CPT. DT40 Tdp1-/- hTDP1 cells, no CPT, ATP luminescence, 48 h. Potency, µM (series often up to 46.2 µM), most hits filed as inhibitors. 420,000 compounds, 15% hits. AID 686978, 2013; further: nearly all actives have a fitted effect of over 55% in size
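Growth of hTDP1-complemented DT40 Tdp1-knockout cells is measured by ATP luminescence after at least 48 hr compound exposure at 37 °C, with DMSO substituting for the 20 nM CPT used in the parallel screen.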
Hits are given with their value; 0 = inactive; ? = inconclusive; - = not tested or not shown; [ ] = dose if it differs, or a comment. Compounds with a hit are over-represented: about 19% of the library has one in this group of screens. The call rests on the fitted dose curve; in most records, active means well fitted curve in the direction sought with a large enough effect; inconclusive means small, poorly fitted or top-dose-only effect, or another doubt; inactive means no such curve, though single readings can be large; an effect the other way counts as inactive or inconclusive.

SMILES	KB-3-1 tox	HT1080NT lethal	KB-V1 cytotox	DT40 TDP1 CPT	HT1080 IDH1KD tx	TDP1 cell noCPT
COc1cccc(C2=CC(c3ccc(N(C)C)cc3)n3nnnc3N2)c1 (centres undefined)	18µM	0	13µM	21µM	?	13µM
Cc1cc(N2CCN(C)CC2)nc2ccc(NC(=S)N3CCN(c4cccc(Cl)c4)CC3)cc12	0	0	0	1.8µM	0	2.6µM
CCOc1ccc(C2C(C(=O)OC)=CN(C(C)c3ccccc3)C=C2C(=O)OC)cc1 (centres undefined)	0	0	?	?	0	21µM
Cc1ccc(S(=O)(=O)NCCCNS(=O)(=O)c2ccc(C)cc2)cc1	0	0	15µM	?	0	?
CCOc1ccc(-c2c(C(=O)N/N=C/c3ccccc3)nnn2-c2nonc2N)cc1	0	0	0	0	0	0
COc1ccc(C(=O)C=Cc2ccc3c(c2)OCO3)cc1OC	?	0	?	0	0	?
O=C(Nc1ccc(F)c(Cl)c1)c1cc(S(=O)(=O)NCc2ccc3c(c2)OCO3)ccc1F	0	-	0	?	-	?
CCOC(=O)c1[nH]c2cc3c(cc2c1NC(=O)CN1CC(C)CC(C)C1)OCO3 (centres undefined)	?	?	?	?	0	26µM
CC1(c2nc3ccccc3[nH]2)CCCC2=Nc3ccccc3CN21 (centres undefined)	0	0	0	?	0	18µM
CN1/C(=C\C(=O)C[n+]2cccc(C(N)=O)c2)C(C)(C)c2ccccc21	0	0	0	0	0	0
C=CCn1c(SCC(=O)c2[nH]c(C)c(C(C)=O)c2C)nnc1-c1ccncc1	0	0	0	?	0[9.24 µM]	26µM
CC(=O)Nc1ccc(S(=O)(=O)N2CCN(c3ccc(C)c(C)c3)CC2)cc1	0	-	0	-	-	-
CC(C)=CCc1c2c(c(O)c3c(=O)c(O)c(-c4ccccc4)oc13)C=CC(C)(C)O2	-	-	-	0	-	0
COc1ccc(CCN(C(=O)C(F)(F)F)C(C(=O)NC2CCCCC2)c2cccs2)cc1 (centres undefined)	0	0	0	7.3µM	0	4.6µM
Cc1ccc(N2CC(c3nnc(Cc4ccc(Cl)cc4)o3)CC2=O)cc1 (centres undefined)	0	-	0	?	-	?
CC1=CN2C(=NC(=O)CC2(C)C(=O)N(CC(=O)NC2CCCC2)Cc2ccc(Cl)cc2)C=C1 (centres undefined)	0	0	0	0	0	0
Cc1ccc(-c2nonc2NC(=O)c2ccco2)cc1C	0	-	0	?	-	?
Cn1c(-c2ccccc2)cnc1NCc1ccc(-c2ccccc2)cc1	0	0	0	26µM	0	?
Clc1ccc(-c2nc(NCCCN3CCOCC3)c3ccccc3n2)cc1	0	23.1µM	?	?	?	18.4µM
Cc1cc(NC(=O)CS(=O)(=O)c2cn(Cc3ccc(F)cc3)c3ccccc23)no1	?	0	0	20.6µM	0	10.3µM
COc1ccc(C(=O)CSc2nnc(CCc3ccccc3)n2-c2ccccc2)cc1	0	0	9.2µM	16µM	0	15µM
O=C(c1cnn2c(C(F)F)cc(-c3ccccc3)nc12)N1CCN(Cc2ccc3c(c2)OCO3)CC1	0	0	0	?	?	26µM
COc1ccc(C2CC(c3ccc4ccccc4c3)=NN2C(=O)COC(=O)C2CCC(=O)N2)cc1 (centres undefined)	0	?	0	16.4µM	?	?
c1ccc(CN2CCN(CCCNc3ccc4nnc(-c5ccccc5)n4n3)CC2)cc1	0	0	0	?	0	?
Clc1ccccc1-c1nc(NCCN2CCOCC2)c2ccccc2n1	-	-	-	?	-	0
SMILES	KB-3-1 tox	HT1080NT lethal	KB-V1 cytotox	DT40 TDP1 CPT	HT1080 IDH1KD tx	TDP1 cell noCPT
O=C1CCCc2nn(-c3ccccc3)c(-c3ccncc3)c21	0	0	0	?	0	16µM
COc1ccc(N2CCN(C(=O)NC(=O)c3ccccc3)CC2)cc1	0	0	0	0	0	0
S=C(NCc1ccccc1)Nc1nccs1	0	0	0	5.2µM	0	4.6µM
CCOc1ccc2oc(C(=O)N3CCCN(C)CC3)c(C)c2c1	0	0	0	0	0	?
CC(CCc1ccccc1)NC(=O)c1cc2sccc2n1C (centres undefined)	0	0	?	?	0	?
CCc1nnc(NC(=O)CSc2nc3[nH]ncc3c(=O)[nH]2)s1	0	0	0	0	0	0
COc1ccc(-n2nc(C(=O)NCC(=O)N3CCCC(C)C3)c3ccccc3c2=O)cc1 (centres undefined)	0	0	0	0	0	21µM
COc1ccc(C(=O)c2ccc(OC)c(OC)c2)cc1OC	0	0	0	?	0	?
O=C(N/N=C/c1ccc([N+](=O)[O-])s1)c1ccncc1	0	0	0	6.51µM	?	6.51µM
CC(=O)NC1=NN(C(C)=O)C(C)(c2ccc3ccccc3c2)S1 (centres undefined)	0	0	0	0	0	?
CCOC(=O)c1ccc(NC(=O)NCc2ccccc2OC)cc1	0	0	?	0	0	0
NS(=O)(=O)c1ccc(NC2=CC(=O)C(=O)c3ccccc32)cc1	?	?	0	8.2µM	?	2.6µM
CCOC(=O)C(=O)N(C)c1c(CC)nc2c(OCc3ccc(Cl)cc3)cccn12	0	0	0	?	0	?
CCOc1ccc(NS(=O)(=O)c2ccc(NC(=S)NC(C)=O)cc2)cc1	0	0	0	23µM	0	23µM
COCCn1c(-c2ccccc2)c(C)n2c3c(=O)n(C)c(=O)n(C)c3nc12	0	-	?	-	-	-
CC(=O)c1ccccc1NC(=O)COc1ccc(N(C)S(=O)(=O)c2ccc(C)c(C)c2)cc1	0	0	0	21µM	0	12µM
Cc1ccc(C(=O)N/N=C\c2ccc([N+](=O)[O-])s2)cn1	?	0	?	10.3µM	0	11.6µM
Cc1ccc(-n2nnc(-c3nsc(NC(=O)c4ccccc4C)n3)c2C)cc1Cl	0	-	?	5.2µM	-	6.5µM
CC1CCCN(C(=O)C2CCN(S(=O)(=O)c3cccs3)CC2)C1 (centres undefined)	0	0	0	?	0	0
O=C(CSC(=S)N1CCCC1)c1cc(Br)cc(Br)c1O	0	16µM	0	?	0	?
Cn1nc(C(=O)NC2CCCCC2)c2ccccc2c1=O	0	0	16µM	0	0	0
COc1ccc2c(c1)c(CC(=O)Nc1ccccc1OC)c(C)n2C(=O)c1ccc(Cl)cc1	?	0	?	?	0	?
CCN(C(=O)COC(=O)c1ccc(=O)n(Cc2ccccc2)n1)C1CCCCC1	0	0	0	0	0	0
O=C(OCc1ccc(O)cc1)c1c(-c2ccsc2)oc2ccc(N3CCOCC3)cc12	?	?	?	18µM	?	13µM
Cc1nn2c(COc3ccc(NC(=O)c4ccccc4Cl)cc3)nnc2c2ccccc12	?	?	?	18.4µM	14.6µM	23.1µM
